The record followed here is PubChem BioAssay AID2546 (National Center for Advancing Translational Sciences (NCATS), 2010).

Out of some 310,000 compounds screened, about 11,000 (3.5%) were called active. About 8% were inconclusive and are not listed. The sample holds actives, similar compounds and a random draw of the others, so the mix is not that of the screen. Values without a mark were called inactive. Calls come from the whole dose curve; as a rule, active = well fitted inhibition curve with a large enough effect; inconclusive = small, poorly fitted or top-dose-only effect, or effect the other way; inactive = flat fitted curve, though single readings scatter.
% is set by controls: 0 for no effect and ±100 for the full control effect; potency is the fitted concentration of half-maximal effect.

The assay in a line: VP16 counterscreen qHTS for inhibitors of ROR gamma transcriptional activity.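 Note: Gal4-VP16 expression switched on by copper sulfate through the metallothionein promoter; nearly all actives have a fitted effect of over 50% in size.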 The note with it: Drosophila S2 Gal4-VP16 UAS-luciferase, luminescence, 20 h; series mostly up to 53.6 µM; activity, negative = inhibition: at the top concentration.
For `CC(C)(C)NC(=O)NC(=O)COC(=O)C1c2ccccc2Oc2ccccc21`, the “activity, negative = inhibition” value is -9.04%.

As to `COc1cccc(CC(=O)Nc2nc(-c3ccc(OC)c(OC)c3)cs2)c1`, the “activity, negative = inhibition” value is 4.05%.

`CCOC(=O)c1cccc(NC(=O)C2CCN(c3ncnc4c3nc3n4CCCCC3)CC2)c1`: the “activity, negative = inhibition” value was 0%.

In the case of `C/C(=N/NC(=S)Nc1ccccc1)c1ccc2c(c1)OCO2`, the Potency is 4.47 µM (active).

For the molecule `O=C(NCCCn1ccnc1)Nc1ccc(Cl)cc1Cl`, the “activity, negative = inhibition” value was -7.92%.

In the case of `Cc1cc(/C=N/NC(=O)c2cccnc2)c(C)n1CC(C)C`, the “activity, negative = inhibition” value is -18.2%.

Turning to `Cc1cccc(C)c1NC(=O)N1CC(C)OC(C)C1` (stereo not drawn), the “activity, negative = inhibition” value was -3.53%.

With `CC(=O)Nc1cccc(NC(=O)CSc2nccn2Cc2ccc(F)cc2)c1`, the “activity, negative = inhibition” value was -5.44%.

With `CC(=O)c1ccc(S(=O)(=O)N(C)CCCC(=O)N(C)Cc2ccccc2F)cc1`, the “activity, negative = inhibition” value was 12.7%.

Take `CCCCC[C@H]1CN(C2CCCCC2)C(=O)[C@@H]1CC(=O)NCc1ccc(OC)cc1`: the “activity, negative = inhibition” value was 4.56%.

On to `CCOc1ccc(CN2CCN(Cc3ccc4cc(F)ccc4n3)CC2CCO)cc1` (stereo not drawn), for which the “activity, negative = inhibition” value is -6.33%.

In the case of `O=C(Nc1ccc(S(=O)(=O)Nc2ncccn2)cc1)C12CC3CC(CC(C3)C1)C2`, the “activity, negative = inhibition” value is 6.85%.

As to `Cc1nnc(SCC(N)=O)n1CC1CCCO1` (stereo not drawn), the “activity, negative = inhibition” value was 3.36%.

Turning to `CCCCN=C1N/C(=C\c2ccco2)C(=O)N1c1ccccc1`, the “activity, negative = inhibition” value is 12.7%.

Turning to `C=CCn1c(C23CC4CC(CC(C4)C2)C3)n[nH]c1=S`, the Potency was 2.51 µM (active).

As for `O=C(/C=C/c1ccc(Cl)cc1Cl)c1cccnc1`, the Potency was 6.31 µM (active).

In the case of `Cc1ccc(Oc2nc(-c3ccccn3)nc3ccccc23)cc1`, the Potency is 3.16 µM (active).

As to `Cc1ccc(C)c(OCc2cc(C(=O)N3CCN(c4cnccn4)CC3)no2)c1`, the “activity, negative = inhibition” value was 2.89%.

Take `CCN(CC)CCCNC(=O)c1cc2c(=O)[nH]c3ccc(C)cc3c2s1`: the “activity, negative = inhibition” value is -1.31%.

As for `COc1ccc(NC(=O)CN(C)C(=O)CNC(=O)C2CCCCC2)cc1`, the “activity, negative = inhibition” value was 0.357%.

Regarding `CCCc1cc(-c2n[nH]c(=S)n2CC)c2ccccc2n1`, the “activity, negative = inhibition” value is -5.97%.

Turning to `COc1cccc(C(=O)CC(=O)C(=O)Nc2ccc([N+](=O)[O-])cc2C)c1`, the “activity, negative = inhibition” value is -23.3%.

As for `CC(CC(=O)N1CCN(c2ccccc2)CC1)c1ccccc1` (stereo not drawn), the “activity, negative = inhibition” value was -3.11%.

With `Cc1csc(=Nc2ccccc2)n1CCO`, the “activity, negative = inhibition” value was 1%.

Turning to `CC1CCC(NS(=O)(=O)c2ccc3c(c2)CC(=O)N3)CC1` (stereo not drawn), the “activity, negative = inhibition” value was 2.3%.

As for `CCOC(=O)C1CN(S(=O)(=O)c2ccc(OC)cc2)c2cc(Cl)ccc2O1` (stereo not drawn), the “activity, negative = inhibition” value was -20.3%.

Consider `Cc1cccc2c1cnn2C(=O)CCC(=O)NC1CCCCC1`, for which the “activity, negative = inhibition” value was 3.24%.

With `CN1/C(=C\C(=O)c2cccnc2Cl)C(C)(C)c2ccccc21`, the “activity, negative = inhibition” value is -8.82%.

As to `C[C@]12CC[C@@H]3c4ccc(O)cc4C[C@@H](CCCCCCCCCS(=O)CCCC(F)(F)C(F)(F)F)C3[C@@H]1CC[C@@H]2O` (stereo partly drawn), the “activity, negative = inhibition” value is -13.6%.

`CC(=O)Nc1ccc(-c2nc3ccccc3o2)cc1`: the “activity, negative = inhibition” value is -15.3%.

Take `COc1ccc(CNc2ncnc3ccccc23)cc1`: the Potency is 7.08 µM (active).

Take `CCc1ccc(C(=O)NN=C2CCCCCC2)s1`: the “activity, negative = inhibition” value was -2.72%.

Turning to `COc1ccccc1C(=O)NC(=S)Nc1ccccc1N1CCCCC1`, the Potency is 10 µM (active).
